In the supplement of paper PMC10646978:

test system: RAW-Dual (murine macrophage reporter line); assay: viability score (confluency relative to resting cells, overnight) (fraction); higher = more viable, active = viable (0.7 or more); settings: modulator concentration 10 µM
How it was run: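 A compound met the cutoff when both of two confluency masks exceeded 70% of resting cells. Those masks were made with IncuCyte software from IncuCyte images of RAW-Dual macrophages treated overnight at 10 μM final. This is the basis of the viability score, which is confluency relative to resting cells.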

SMILES	viability score
CN(C(=O)c1cncc(F)c1)C1CN(c2ccc3nnc(C4CC4)n3n2)C1	1 (active)
Cc1ncc(CC(=O)N2CCC(c3ccccc3Cl)S(=O)(=O)CC2)s1 (stereo not given)	1 (active)
O=C(C=Cc1ccc(O)cc1)c1ccc(O)cc1O	0.979 (active)
Cc1cccc(C(=O)ON=C(c2ccncc2)c2ccc([N+](=O)[O-])cc2)c1	1 (active)
CCOC(=O)C1=C(C)NC(=S)NC1c1ccccc1OCc1ccccc1 (stereo not given)	1.01 (active)
O=C(C1COCC(=O)N1Cc1ccccc1)N1CCN(c2cccc(Cl)c2)CC1 (stereo not given)	1.01 (active)
COC(=O)C1=CN(CC2CCCO2)C=C(C(=O)OC)C1c1cccc(F)c1 (stereo not given)	0.954 (active)
CCOC(=O)[C@H](CCc1ccccc1)N[C@H]1CCc2ccccc2N(CC(=O)O)C1=O [Prestw-1129]	0.994 (active)
NC(CO)(CO)CO.O=C(c1ccccc1)c1ccc2n1CCC2C(=O)O (stereo not given)	1.01 (active)
COc1ccc(C2C3=C(CC(c4ccccc4)CC3=O)Nc3ccccc3N2C(=O)C(C)C)cc1OC (stereo not given)	1.01 (active)
Cl.N=C(N)NC(=O)c1nc(Cl)c(N)nc1N	0.988 (active)
O=Cc1cn(CCOc2ccc(Br)cc2)c2ccccc12	0.977 (active)
N#Cc1c(N=Cc2ccc(Br)cc2)sc2c1CCCC2	1 (active)
COc1c2c(nc3ccccc13)OC(C(C)(O)COC(C)=O)C2 (stereo not given)	1 (active)
Cc1ccc(OCCCOc2cccc3cccnc23)c(C)c1	0.895 (active)
O=S(=O)(c1ccc(F)cc1)n1cccc1	0.988 (active)
C[C@@H]1COC(Nc2ccc3ncnc(Nc4ccc(OCc5nccs5)c(Cl)c4)c3c2)=N1	0.595 (inactive)
NCCCC[C@H](N[C@@H](CCc1ccccc1)C(=O)O)C(=O)N1CCC[C@H]1C(=O)O	0.996 (active)
CC(C)COc1ccc(CNC(=O)N(Cc2ccc(F)cc2)C2CCN(C)CC2)cc1.CC(C)COc1ccc(CNC(=O)N(Cc2ccc(F)cc2)C2CCN(C)CC2)cc1.O=C(O)[C@H](O)[C@@H](O)C(=O)O	0.0597 (inactive)
O=C1c2cccc3c2[C@H](CCC3)CN1[C@@H]1CN2CCC1CC2 [Prestw-1783]	0.995 (active)

SMILES	viability score
COc1cc2nc(N3CCN(C(=O)c4ccco4)CC3)nc(N)c2cc1OC.Cl	1 (active)
Cc1cc(C(=O)Nc2ccc(-n3nnn(C)c3=O)cc2)c(C)o1	1.01 (active)
Cc1ccc(-c2cc(C(F)(F)F)n3nc(C(=O)NCCCN4CCOCC4)cc3n2)cc1	1.01 (active)
Cc1cccc(NC(=O)Cc2c(C)nc(SCc3ccccc3F)[nH]c2=O)c1C	0.997 (active)
Cc1ccc2sc(NC(=O)c3cccc(N4C(=O)CCC4=O)c3)nc2c1C	1.02 (active)
Cc1cc(C)n(CCNc2nc3ccccc3s2)n1	0.993 (active)
Cc1ccc(C(=O)N(CCCN)[C@@H](c2nc3cc(Cl)ccc3c(=O)n2Cc2ccccc2)C(C)C)cc1	0.0279 (inactive)
CC1=C(C(=O)OC(C)C)C(c2cccc([N+](=O)[O-])c2)C(C(=O)OC2CN(C(c3ccccc3)c3ccccc3)C2)=C(N)N1 (stereo not given)	0.902 (active)
COC(=O)C1=C(C)NC2=C(C(=O)CC(C)(C)C2)C1c1ccc(OC)c(O)c1 (stereo not given)	1.01 (active)
O=C(Nc1cc(C(F)(F)F)cc(C(F)(F)F)c1)c1ccco1	1.01 (active)
O=C(CSc1ccc2ccccc2n1)NC1=NCCS1	1.01 (active)
CC(C)n1cnc(S(=O)(=O)N2CCC(S(=O)(=O)Cc3ccccc3)CC2)c1	1 (active)
CCNc1cc(C)nc(Nc2ccc(NC(=O)c3ccc(OC)c(OC)c3)cc2)n1	0.977 (active)
O=C(C=Cc1ccc(Cl)c(Cl)c1)c1ccc2ccccc2c1O	1.01 (active)
CC(C)Cn1cc(Cl)c(=O)n(CC(C)C)c1=O	0.996 (active)
Cc1ccc(C=C2Oc3c(ccc(O)c3CN3CCN(CCO)CC3)C2=O)cc1	1.02 (active)
CN1CCN2c3ccccc3Cc3ccccc3C2C1.Cl (stereo not given)	0.307 (inactive)
COC(=O)C1=C(C)NC(=O)CC1c1ccc(Cl)c(Cl)c1 (stereo not given)	1.01 (active)
CC(Oc1cccc(Cl)c1)C(=O)NCc1ccncc1 (stereo not given)	1.02 (active)
COc1cc(C(C)=O)ccc1OCCCN1CCC(c2noc3cc(F)ccc23)CC1	0.991 (active)
